{
  "source": "the supplement of paper PMC8728848",
  "binders": {"B1": {"name": "Ficolin A (Rattus norvegicus), Q9WTS8 (protein)", "chain": "MWWPMLWAFPVLLCLCSSQALGQESGACPDVKIVGLGAQDKVAVIQSCPSFPGPPGPKGEPGSPAGRGERGLQGSPGKMGPPGSKGEPGTMGPPGVKGEKGERGTASPLGQKELGDALCRRGPRSCKDLLTRGIFLTGWYTIYLPDCRPLTVLCDMDVDGGGWTVFQRRVDGSINFYRDWDSYKRGFGNLGTEFWLGNDYLHLLTANGNQELRVDLREFQGQTSFAKYSSFQVSGEQEKYKLTLGQFLEGTAGDSLTKHNNMAFSTHDQDNDTNGGKNCAALFHGAWWYHDCHQSNLNGRYLPGSHESYADGINWLSGRGHRYSYKVAEMKIRAS"}, "B2": {"name": "CLL-1 (Homo sapiens) (protein)", "chain": "MWIDFFTYSSMSEEVTYADLQFQNSSEMEKIPEIGKFGEKAPPAPSHVWRPAALFLTLLCLLLLIGLGVLASMFHVTLKIEMKKMNKLQNISEELQRNISLQLMSNMNISNKIRNLSTTLQTIATKLCRELYSKEQEHKCKPCPRRWIWHKDSCYFLSDDVQTWQESKMACAAQNASLLKINNKNALEFIKSQSRSYDYWLGLSPEEDSTRGMRVDNIINSSAWVIRNAPDLNNMYCGYINRLYVQYYHCTYKKRMICEKMANPVQLGSTYFREA"}},
  "assay_in_all_cases": "glycan array binding signal (z-score within array); higher = stronger binding",
  "conditions_in_all_cases": "glycan notation: IUPAC condensed, linker removed",
  "key": {"[1]": {"target": "Fuc(a1-2)[GalNAc(a1-3)]Gal(b1-4)GlcNAc", "in_short": "(§1)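 Arrays were curated from the Consortium for Functional Glycomics database, 3228 in total, and kept only where the protein sequence was available. Binding is expressed as a within-array Z-score. This score was averaged across arrays of the same protein sequence at different concentrations or buffers and across linkers, and negative values can be read as non-binding.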"}, "Gal(a1-3)Gal(b1-4)Glc": {"target": "Gal(a1-3)Gal(b1-4)Glc", "in_short": "as §1"}, "[2]": {"target": "Gal(a1-3)Gal(b1-4)[Fuc(a1-3)]GlcNAc", "in_short": "as §1"}, "[3]": {"target": "Gal(b1-3)[Fuc(a1-4)]GlcNAc", "in_short": "as §1"}, "Gal(b1-4)Glc6S": {"target": "Gal(b1-4)Glc6S", "in_short": "as §1"}, "Glc(b1-4)Glc": {"target": "Glc(b1-4)Glc", "in_short": "as §1"}, "[4]": {"target": "GlcNAc(a1-6)Gal(b1-4)GlcNAc", "in_short": "as §1"}, "[5]": {"target": "GlcNAc(b1-2)Man(a1-3)[GlcNAc(b1-2)Man(a1-6)]Man(b1-4)GlcNAc(b1-4)GlcNAc", "in_short": "as §1"}, "GlcNAc(b1-3)Gal(b1-4)Glc": {"target": "GlcNAc(b1-3)Gal(b1-4)Glc", "in_short": "as §1"}, "[6]": {"target": "GlcNAc(b1-3)Gal(b1-4)GlcNAc", "in_short": "as §1"}, "[7]": {"target": "Man(a1-2)Man(a1-3)[Man(a1-2)Man(a1-6)]Man(a1-6)[Man(a1-2)Man(a1-2)Man(a1-3)]Man", "in_short": "as §1"}, "[8]": {"target": "Neu5Ac(a2-3)Gal(b1-3)[Fuc(a1-4)]GlcNAc(b1-3)Gal(b1-4)[Fuc(a1-3)]GlcNAc", "in_short": "as §1"}, "[9]": {"target": "Neu5Ac(a2-3)Gal(b1-3)[Neu5Ac(a2-6)]GalNAc", "in_short": "as §1"}, "[10]": {"target": "Neu5Ac(a2-3)Gal(b1-4)GlcNAc(b1-2)Man(a1-3)[Neu5Ac(a2-6)Gal(b1-4)GlcNAc(b1-2)Man(a1-6)]Man(b1-4)GlcNAc(b1-4)GlcNAc", "in_short": "as §1"}, "[11]": {"target": "Neu5Ac(a2-3)Gal(b1-4)GlcNAc(b1-3)Gal(b1-3)GlcNAc", "in_short": "as §1"}, "[12]": {"target": "Neu5Ac(a2-3)[GalNAc(b1-4)]Gal(b1-4)Glc", "in_short": "as §1"}, "Neu5Ac(a2-6)Gal": {"target": "Neu5Ac(a2-6)Gal", "in_short": "as §1"}, "Neu5Ac(a2-8)Neu5Ac": {"target": "Neu5Ac(a2-8)Neu5Ac", "in_short": "as §1"}, "[13]": {"target": "Neu5Ac(a2-8)Neu5Ac(a2-8)Neu5Ac(a2-3)[GalNAc(b1-4)]Gal(b1-4)Glc", "in_short": "as §1"}, "[14]": {"target": "Neu5Ac(b2-6)Gal(b1-4)GlcNAc", "in_short": "as §1"}, "[15]": {"target": "Fuc(a1-2)[GalNAc(a1-3)]Gal(b1-4)Glc", "in_short": "as §1"}, "[16]": {"target": "Gal(b1-3)GalNAc(b1-4)Gal(b1-4)Glc", "in_short": "as §1"}, "[17]": {"target": "Gal(b1-4)GlcNAc(b1-3)Gal(b1-4)[Fuc(a1-3)]GlcNAc(b1-3)Gal(b1-4)[Fuc(a1-3)]GlcNAc", "in_short": "as §1"}, "[18]": {"target": "Gal(b1-4)GlcNAc(b1-3)GalNAc", "in_short": "as §1"}, "Gal3S6S(b1-4)GlcNAc6S": {"target": "Gal3S6S(b1-4)GlcNAc6S", "in_short": "as §1"}, "Glc(a1-4)Glc": {"target": "Glc(a1-4)Glc", "in_short": "as §1"}, "GlcNAc(b1-3)GalNAc": {"target": "GlcNAc(b1-3)GalNAc", "in_short": "as §1"}, "[19]": {"target": "GlcNAc(b1-3)[GlcNAc(b1-6)]GalNAc", "in_short": "as §1"}, "[20]": {"target": "GlcNAc(b1-4)[GlcNAc(b1-6)]GalNAc", "in_short": "as §1"}, "[21]": {"target": "Neu5Ac(a2-3)Gal(b1-3)[Fuc(a1-4)]GlcNAc", "in_short": "as §1"}, "[22]": {"target": "Neu5Ac(a2-3)Gal(b1-4)GlcNAc", "in_short": "as §1"}, "[23]": {"target": "Neu5Ac(a2-3)Gal(b1-4)GlcNAc(b1-3)Gal(b1-4)GlcNAc(b1-3)Gal(b1-4)GlcNAc", "in_short": "as §1"}, "[24]": {"target": "Neu5Ac(a2-3)Gal(b1-4)[Fuc(a1-3)]GlcNAc6S", "in_short": "as §1"}, "[25]": {"target": "Neu5Ac9Ac(a2-6)Gal(b1-4)GlcNAc", "in_short": "as §1"}, "[26]": {"target": "Neu5Gc(a2-6)Gal(b1-4)GlcNAc", "in_short": "as §1"}},
  "note": "This is one part of a sample in which the strongest signals are shown more often than they occur.",
  "data": [
    {"binder": "B1", "values": [
      {"measurement": "glycan array binding signal (z-score)", "setting": "[1]", "value": -0.02},
      {"measurement": "glycan array binding signal (z-score)", "setting": "Gal(a1-3)Gal(b1-4)Glc", "value": -0.071},
      {"measurement": "glycan array binding signal (z-score)", "setting": "[2]", "value": -0.105},
      {"measurement": "glycan array binding signal (z-score)", "setting": "[3]", "value": -0.069},
      {"measurement": "glycan array binding signal (z-score)", "setting": "Gal(b1-4)Glc6S", "value": -0.092},
      {"measurement": "glycan array binding signal (z-score)", "setting": "Glc(b1-4)Glc", "value": -0.11},
      {"measurement": "glycan array binding signal (z-score)", "setting": "[4]", "value": 17.3},
      {"measurement": "glycan array binding signal (z-score)", "setting": "[5]", "value": -0.048},
      {"measurement": "glycan array binding signal (z-score)", "setting": "GlcNAc(b1-3)Gal(b1-4)Glc", "value": -0.056},
      {"measurement": "glycan array binding signal (z-score)", "setting": "[6]", "value": -0.094},
      {"measurement": "glycan array binding signal (z-score)", "setting": "[7]", "value": -0.092},
      {"measurement": "glycan array binding signal (z-score)", "setting": "[8]", "value": -0.064},
      {"measurement": "glycan array binding signal (z-score)", "setting": "[9]", "value": 0.325},
      {"measurement": "glycan array binding signal (z-score)", "setting": "[10]", "value": -0.027},
      {"measurement": "glycan array binding signal (z-score)", "setting": "[11]", "value": -0.098},
      {"measurement": "glycan array binding signal (z-score)", "setting": "[12]", "value": 0.265},
      {"measurement": "glycan array binding signal (z-score)", "setting": "Neu5Ac(a2-6)Gal", "value": -0.042},
      {"measurement": "glycan array binding signal (z-score)", "setting": "Neu5Ac(a2-8)Neu5Ac", "value": 0.58},
      {"measurement": "glycan array binding signal (z-score)", "setting": "[13]", "value": -0.047},
      {"measurement": "glycan array binding signal (z-score)", "setting": "[14]", "value": 1.16}
    ]},
    {"binder": "B2", "values": [
      {"measurement": "glycan array binding signal (z-score)", "setting": "[15]", "value": -0.065},
      {"measurement": "glycan array binding signal (z-score)", "setting": "[16]", "value": -0.279},
      {"measurement": "glycan array binding signal (z-score)", "setting": "[17]", "value": -0.107},
      {"measurement": "glycan array binding signal (z-score)", "setting": "[18]", "value": -0.238},
      {"measurement": "glycan array binding signal (z-score)", "setting": "Gal3S6S(b1-4)GlcNAc6S", "value": 3.91},
      {"measurement": "glycan array binding signal (z-score)", "setting": "Glc(a1-4)Glc", "value": 1},
      {"measurement": "glycan array binding signal (z-score)", "setting": "GlcNAc(b1-3)GalNAc", "value": -0.228},
      {"measurement": "glycan array binding signal (z-score)", "setting": "[19]", "value": -0.19},
      {"measurement": "glycan array binding signal (z-score)", "setting": "[20]", "value": -0.247},
      {"measurement": "glycan array binding signal (z-score)", "setting": "[21]", "value": 1.22},
      {"measurement": "glycan array binding signal (z-score)", "setting": "[22]", "value": -0.14},
      {"measurement": "glycan array binding signal (z-score)", "setting": "[23]", "value": 2.45},
      {"measurement": "glycan array binding signal (z-score)", "setting": "[24]", "value": -0.15},
      {"measurement": "glycan array binding signal (z-score)", "setting": "[25]", "value": -0.216},
      {"measurement": "glycan array binding signal (z-score)", "setting": "[26]", "value": -0.231}
    ]}
  ]
}
